Test [1] is described as follows: NCI Yeast Anticancer Drug Screen. Data for the rad50 strain (AID 155).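 Further: 0% = growth of vehicle-only cultures of the same strain.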 To be noted: S. cerevisiae rad50 strain growth inhibition; at 50.0 µM; stronger effect = higher value. The method, boiled down: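 Vehicle-treated cultures provide the reference for the growth inhibition reported for compound-exposed, repair-deficient yeast.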
Test [2] can be described thus: NCI Yeast Anticancer Drug Screen. Data for the mec2-1 strain (AID 157). To be noted: S. cerevisiae mec2-1 strain, at 50.0 µM, stronger effect = higher value. Summed up: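 Using mec2-1 yeast: add compound, measure growth, express inhibition versus vehicle-treated cultures.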
The nature of test [3]: NCI Yeast Anticancer Drug Screen. Data for the sgs1 mgt1 strain (AID 161).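 Further: 0% = growth of cultures given vehicle only.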 To be noted: S. cerevisiae sgs1 mgt1 strain, at 50.0 µM, stronger effect = higher value. The method, boiled down: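 Growth of a repair-deficient yeast mutant was monitored after compound treatment and expressed as inhibition relative to vehicle-treated cultures.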
Test [4] in a line: NCI Yeast Anticancer Drug Screen. Data for the cln2 rad14 strain (AID 165).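 Further: 0% = growth equal to vehicle treated cultures.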 To be noted: S. cerevisiae cln2 rad14 strain, at 50.0 µM, stronger effect = higher value. Summed up:
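Yeast strain cln2 rad14, bearing defects in cell cycle control and DNA repair, serves as the test system; values reflect growth inhibition compared with vehicle.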

Test [5] in a line: NCI Yeast Anticancer Drug Screen. Data for the bub3 strain (AID 167). To be noted: S. cerevisiae bub3 mutant strain, at 50.0 µM, stronger effect = higher value. The method, boiled down: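 Mutant yeast screening strain plus compound; vehicle-treated cultures serve as the 0% inhibition reference.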
The nature of test [6]: NCI Yeast Anticancer Drug Screen. Data for the mlh1 rad18 strain (AID 175). To be noted: S. cerevisiae mlh1 rad18 strain growth inhibition; at 50.0 µM; stronger effect = higher value. Summed up:
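Steps: expose repair-defective yeast to compound; measure growth; express inhibition against vehicle-treated controls.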

This is part of a sample that, as a whole, favours compounds with a hit. Of some 79,000 tested, about 15% had one in any assay. A number with no mark means an inactive call. The source made the active and inactive calls. No stated cut-off is given here; in the data, active means growth inhibition above about 70%; inactive means the rest.

`NC(CSC(c1ccccc1)(c1ccccc1)c1ccccc1)C(=O)OC(c1ccccc1)c1ccccc1` (stereo not given): the growth inhibition in test [1] was 19.3%; in test [2], -7%; in test [3], 29.6%; in test [4], -44.5%; in test [5] it was -18.7%; in test [6], 22.2%.
On to `O/N=C(/Cc1ccccc1)CC(O)(C(F)(F)F)C(F)(F)F`, for which the growth inhibition in test [1] is 90.8% (active); in test [2] it was 89.5% (active); in test [3], 87% (active); in test [4], 85.8% (active); in test [5], 86.7% (active); in test [6] it was 94.3% (active).
As to `Nc1ccc(OCCc2c(N)nc(N)nc2N)cc1`, the growth inhibition was -1.2% in test [1]; 7.15% in test [2]; 12.4% in test [3]; -4.05% in test [4]; 22.7% in test [5]; 9.7% in test [6].
Take `CC(=O)c1c(Cl)cc(Cl)c(Cl)c1Cc1c(Cl)c(Cl)cc(Cl)c1C(C)=O`: the growth inhibition in test [1] is 9.5%; in test [2], 9.8%; in test [3], 7%; in test [4] it was 18.2%; in test [5], 5.95%; in test [6] it was 9.55%.
On to `COc1cc(C=Nc2ccc(C)c(Cl)c2)ccc1OC(=O)c1ccccc1`, for which the growth inhibition was -22.2% in test [1]; -9.05% in test [2]; -8.3% in test [3]; -12.8% in test [4]; 3.5% in test [5]; -0.3% in test [6].
In the case of `O=c1ccn(C2OC(CO)C(O)C2Cl)c(=O)[nH]1` (stereo not given), the growth inhibition was -6.7% in test [1]; -42.1% in test [2]; -11.4% in test [3]; 10.2% in test [4]; 4.9% in test [5]; -14.4% in test [6].
Consider `O=C(O)c1ccccc1SC(Sc1ccccc1C(=O)O)c1ccc(Cl)cc1`, for which the growth inhibition in test [1] was 4.8%; in test [2], -9.15%; in test [3], -9%; in test [4], -11.9%; in test [5], -4.1%; in test [6], 15.2%.
As for `CCOC(=O)C(C)c1nc2cc(N3CCOCC3)c(F)cc2[nH]c1=O` (stereo not given), the growth inhibition was 24.6% in test [1]; -7.55% in test [2]; 11.7% in test [3]; 28.6% in test [4]; 5.7% in test [5]; 4.95% in test [6].
In the case of `CCCCN(CCCC)CC(O)c1cc(-c2cc(C(O)CN(CCCC)CCCC)c3ccccc3n2)nc2ccccc12` (stereo not given), the growth inhibition in test [1] is 50.9%; in test [2] it was -8.2%; in test [3], 46.1%; in test [4] it was -6.85%; in test [5], 5.3%; in test [6], 32.4%.
Take `COC(=O)c1nc(N)nc(C(=O)OC)c1C(=O)c1ccccn1`: the growth inhibition was -12.1% in test [1]; -19.2% in test [2]; 1.65% in test [3]; -20.2% in test [4]; -11.3% in test [5]; -1.75% in test [6].
For the compound `CC(=O)NC(=O)CCc1ccccc1`, the growth inhibition in test [1] is -12.2%; in test [2] it was -12.7%; in test [3] it was -20.3%; in test [4], -26.1%; in test [5] it was -8.15%; in test [6], -6%.
Turning to `C#CC[N+](CC)(CC)CC`, the growth inhibition in test [1] was 2.6%; in test [2], -11.9%; in test [3] it was -11.3%; in test [4], -84%; in test [5], -3.3%; in test [6], -13.2%.
Turning to `Cc1nc(-c2ccc([N+](=O)[O-])cc2)cn2c1nc1ccccc12`, the growth inhibition in test [1] was -26.9%; in test [2] it was -33%; in test [3] it was -34.1%; in test [4] it was -67.6%; in test [5], -4.25%; in test [6] it was -17.8%.
`N#CCOc1ccc(/C=C/C(=O)c2ccc(Cl)cc2)cc1`: the growth inhibition was -39.5% in test [1]; -53.6% in test [2]; -23.1% in test [3]; -23.1% in test [4]; 20.4% in test [5]; -21.2% in test [6].
With `CC(C)CCOC(=O)C(C)(O)C(Cl)c1ccccc1` (stereo not given), the growth inhibition in test [1] was 2.9%; in test [2], 2.55%; in test [3] it was -13.2%; in test [4], 1.35%; in test [5] it was 6.25%; in test [6], -6.95%.
As for `COC(=O)C(C(=O)c1ccccc1)C(C(=O)C(=O)Nc1ccc(OC)cc1OC)C(=O)C(=O)c1ccc(C)cc1` (stereo not given), the growth inhibition was -1.3% in test [1]; 10.8% in test [2]; 3.7% in test [3]; -3.9% in test [4]; 2.85% in test [5]; 19.6% in test [6].
As to `CC1(C)C=CC=C(C(=O)O)C=C1`, the growth inhibition in test [1] was -23.1%; in test [2] it was -24%; in test [3], -34.2%; in test [4], -21.4%; in test [5], -13.7%; in test [6], -14.7%.
For `O=C(SCc1ccccc1)C(O)c1ccccc1` (stereo not given), the growth inhibition in test [1] was 1.95%; in test [2] it was 6.9%; in test [3] it was 15.7%; in test [4] it was -24.6%; in test [5], 19.3%; in test [6] it was 5.2%.
Turning to `COC(=O)[C@@]1(C)/C(=N/NS(=O)(=O)c2ccc(C)cc2)CCC[C@@H]1C`, the growth inhibition in test [1] was 11.4%; in test [2], -23%; in test [3], -7.15%; in test [4], 3.05%; in test [5] it was -1.4%; in test [6], -1.85%.
As for `O=Cc1[nH]c(=S)[nH]c(=O)c1Cc1cccc(Cl)c1`, the growth inhibition in test [1] is 63.9%; in test [2], 35.2%; in test [3], 83.2% (active); in test [4], 56.2%; in test [5] it was 77.5% (active); in test [6], 83.2% (active).
